This passage reports outcome results from PubChem BioAssay AID1053117 (Broad Institute, 2014).

Results with a measured potency or affinity are listed apart. Calls of active or inactive are those of the source.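 The calls were made as follows: active = compounds lowering cell ATP signal with a fitted half-effect dose at most twice the top valid dose; inconclusive = flat curve with 30 to 70% signal loss, or bad fit; inactive = wrong direction, flat within 30%, or weaker than limit.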

A short description of this assay: viability loss in HEK293 kidney cells – cell-based, cherry-picks, set 5, cytotoxicity control, dose response (AID 1053117).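 Also: more negative means greater loss of ATP signal and more cytotoxicity.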 To be noted: HEK293T viability, CellTiter-Glo ATP luminescence, 72 h; series mostly up to 26 µM. In general terms: ATP-based viability assays read luminescence as a measure of living cells.
In the case of `CN1c2ccc(-c3ccccc3)cc2[C@@H]2[C@@H](CCN2C(=O)CN2CCOCC2)[C@H]1CO`, the compound was called inactive.
The entry for `Cc1ccc(C(O)c2ncc(-c3cccc4ccccc34)[nH]2)cc1F` (stereo not drawn) is “inactive”.
As to `CO[C@@H]1CN(C)C(=O)c2cc(NC(=O)Nc3ccc(Cl)c(Cl)c3)ccc2OC[C@H](C)NC[C@@H]1C`, the call was inactive.
The entry for `CC(=O)Nc1cccc(-c2ccnc3c2CC(C)(C(=O)Nc2cccc(C(F)(F)F)c2)O3)c1` (stereo not drawn) is “inactive”; for `COc1ccc(-c2csc(CCn3nc(C)cc3C)n2)cc1OC` it is “inactive”.
The entry for `O=C(C[C@@H]1C[C@@H]2c3cc(NC(=O)c4ccc5c(c4)OCO5)ccc3O[C@@H]2[C@@H](CO)O1)NCc1ccc(Oc2ccccc2)cc1` is “inactive”; for `COC(=O)C[C@H]1CC[C@@H]2[C@@H](COc3ccc(NC(=O)Cc4cccs4)cc3C(=O)N2C)O1` it is “inactive”; for `C[C@H]1CN([C@@H](C)CO)C(=O)c2cccc(NC(=O)Nc3ccc(C(F)(F)F)cc3)c2O[C@H]1CN(C)C(=O)Nc1cccc2ccccc12` it is “inactive”.
As for `COCC(=O)Nc1ccc2c(c1)C(=O)N(C)[C@@H]1CC[C@H](CC(=O)NCc3ccccc3Cl)O[C@H]1CO2`, the entry is “inactive”; as for `O=C(NCc1ccccc1)c1ccc(-c2cn[nH]c2)c2ccoc12`, “inactive”; as for `COCC(=O)Nc1ccc2c(c1)C(=O)N(C)[C@H]1CC[C@H](CC(=O)NCc3ccccc3Cl)O[C@H]1CO2`, “inactive”.
Take `C[C@H]1CN([C@@H](C)CO)C(=O)c2cc(NC(=O)CCCN(C)C)ccc2O[C@@H]1CN(C)Cc1ccc(-c2ccccc2)cc1`: the call was inactive.
As for `COc1ccc(Cl)cc1NC(=O)CSc1nc(Nc2ccccc2)nc(N2CCOCC2)n1`, the entry is “inactive”.
